eLon inh: inhibits E. coli Lon protease; P0A9M0; purified E. coli Lon protease, fluorescence polarization; inhibition, % at 7.94 µM; hit rate 0.42% among 360,000; AID 602123; in the data active = inhibition above about 13%, passing the limit was not always enough
Keap1-Nrf2 PPI: inhibitors of human Keap1-Nrf2 protein-protein interaction; Keap1 Kelch-Nrf2 peptide fluorescence polarization, 1536-well; AID 504523; Q14145; inhibition, % at 9.4 µM; hit rate 0.15% among 340,000; in the data active = inhibition above about 12%;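 also: human Keap1 Kelch domain with fluorescein labeled Nrf2 9mer peptide probe; higher means more block of Keap1 binding to Nrf2 peptide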
C-LANA FP: inhibitors of KSHV LANA C-terminal domain DNA binding. AID 504423. inhibition, % at 9 µM. hit rate 0.078% among 340,000. MBP-C-LANA/FAM-LBS DNA binding, fluorescence polarization;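 active = highest replicate inhibition at or above 60% at 9 µM, even if other replicates fall short; inactive = all replicates below 60% inhibition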
RTF Ca sens act: increases calcium sensitivity of human cardiac regulated thin filaments | P19429+P45379 | IANBD-labeled TnC RTF fluorescence at EC20 calcium; 0% EC20 calcium, 100% full calcium | activation, % at 7.2 µM | hit rate 0.24% among 340,000 | AID 493008;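 active = activation above the mean over all tested compounds plus 3 SD, cut at about 30% in these data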;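 also: rise in fluorescence read as greater calcium sensitivity of cardiac thin filaments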
Cardiac RTF inh: cardiac RTF calcium desensitization. P19429+P45379. IANBD-labeled cardiac RTF, Ca2+ fluorescence. inhibition, % at 7.15 µM. hit rate 0.12% among 340,000. AID 493244;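 active = inhibition above the mean inhibition of all tested compounds plus 3 SD, cut at about 17% in these data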;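 also: assay run at fixed EC70 calcium of 1.6 mM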
EBV gp42 inh: inhibitors of Epstein-Barr virus glycoprotein 42; Q1HVG2; Fluorescence polarization binding assay, mP read-out; inhibition, % (tested at 21.74 µM); hit rate 0.42% among 220,000; in the data active = inhibition above about 50%
Target sequence (Q1HVG2 whole entry, looked up): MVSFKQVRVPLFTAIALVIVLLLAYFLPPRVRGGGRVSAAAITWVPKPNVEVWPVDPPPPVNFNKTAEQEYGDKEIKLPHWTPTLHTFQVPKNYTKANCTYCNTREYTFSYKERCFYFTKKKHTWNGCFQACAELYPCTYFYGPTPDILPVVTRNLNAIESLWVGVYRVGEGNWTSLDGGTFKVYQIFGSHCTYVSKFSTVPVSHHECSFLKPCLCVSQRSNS
Keap1 TSA: binds and thermally shifts human Keap1 Kelch domain | shares compounds with Keap1-Nrf2 PPI | Keap1 Kelch thermal shift, delta Tm; active compounds read high | max delta Tm, degrees C | hit rate 8% among 400; in the data active = max delta Tm above about 0.48 degrees C
Dye-only ctr: shifts Sypro Orange melt without protein, a false positive. shares compounds with Keap1-Nrf2 PPI. Sypro Orange dye-only thermal melt, no protein, delta Tm; top dose 26 µM. delta Tm, degrees C (test concentration not listed). 140 tested, under 10 active. AID 651858;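 active = at highest dose tested, delta Tm positive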
eLon confirm: confirmation of E. coli Lon protease inhibitors. shares compounds with eLon inh. purified E. coli Lon, fluorescence polarization. inhibition, % at 7.94 µM. hit rate 31% among 1,400; in the data active = inhibition above about 16%
Each line names hits and unclear results; the compound was inactive in the other large screens (follow-up assays come after a bar, where shown). Shown are actives, neighbours in structure and some others; about 0.98% of the full set was active somewhere.

NC(=O)C1CCCN1Cc1ccc2c(c1)OCO2 (configuration not stated)	none (no result: EBV gp42 inh)
CCN(CC)C(=O)C1c2ccccc2Oc2ccccc21	eLon inh active, Keap1-Nrf2 PPI 39.0, C-LANA FP 76.7 (no result: EBV gp42 inh) | Keap1 TSA inactive | eLon confirm inactive
O=C1c2ccccc2C(=O)c2c1cccc2N1CCCC1	none
ON=C1c2ccccc2-c2cc(Br)ccc21	none (no result: EBV gp42 inh)
Nc1ccc2nc3c(=O)n(C4CCCCC4)c(=O)[nH]c3nc2c1	eLon inh active, Keap1-Nrf2 PPI 60, RTF Ca sens act 457, EBV gp42 inh 152 | Keap1 TSA inactive | Dye-only ctr inactive | eLon confirm 183
Cc1cc(C)c(-c2cc(C(=O)Nc3c(C)n(C)n(-c4ccccc4)c3=O)[nH]n2)c(O)c1	none
Nc1c(C(=O)O)nnn1Cc1ccccc1	none
CCC1OC23CCCCC2C(C#N)(C(=N)O3)C1(C#N)C#N (configuration not stated)	eLon inh 28, Keap1-Nrf2 PPI 27, RTF Ca sens act 35 | Keap1 TSA inactive | Dye-only ctr inactive | eLon confirm inactive
F[B-](F)(F)c1cnc2ccccc2c1	none (no result: EBV gp42 inh)
CN(C)/C=N/c1cc(=O)[nH]c(=O)n1CC1CC1	none
CCNc1ccc2noc3c2c1C(=O)c1ccccc1-3	eLon inh active, Keap1-Nrf2 PPI 21, C-LANA FP 65, RTF Ca sens act active, EBV gp42 inh 56 | Keap1 TSA 0.83 | eLon confirm 183
COCCNC(=O)C1(C)CCN(C(=O)c2cc(-c3ccccc3)cs2)C1 (configuration not stated)	none (no result: Keap1-Nrf2 PPI, C-LANA FP, RTF Ca sens act, Cardiac RTF inh, EBV gp42 inh)
COc1ccc(CNC(=O)COC(=O)Cc2ccc(Br)cc2)cc1	none (no result: EBV gp42 inh)
Cc1oc2cc(O)ccc2c(=O)c1-c1nncn1-c1ccccc1	eLon inh 34, Keap1-Nrf2 PPI 25, EBV gp42 inh 108 | Keap1 TSA inactive | Dye-only ctr inactive | eLon confirm 51
CC1(OC(=O)CCc2ccccc2)C(=O)C=C2C=C(c3ccsc3)OC=C2C1=O (configuration not stated)	none (no result: eLon inh, Keap1-Nrf2 PPI, C-LANA FP, RTF Ca sens act, Cardiac RTF inh)
O=C1N=c2ccc(Br)cc2=C1c1sc(=S)n(NS(=O)(=O)c2ccccc2)c1O	Keap1-Nrf2 PPI 52.7 | Keap1 TSA 2.67 | Dye-only ctr inactive
COc1cc2c(cc1O)CCN(C(=O)CSc1nncn1C)[C@@H]2C	none (no result: EBV gp42 inh)
O=C1c2ccccc2-c2onc3ccc(NCc4ccco4)c1c23	eLon inh 128, Keap1-Nrf2 PPI 19, RTF Ca sens act 715, EBV gp42 inh 130 | Keap1 TSA inactive | eLon confirm 118
COc1ccc(C=Nc2cccnc2N)cc1	eLon inh active, Keap1-Nrf2 PPI 23 (no result: EBV gp42 inh) | Keap1 TSA inactive | eLon confirm inactive
Cc1sc(N=Nc2ccc(N(C)C)cc2)[n+]([O-])c1C	none (no result: Keap1-Nrf2 PPI, C-LANA FP, RTF Ca sens act, Cardiac RTF inh, EBV gp42 inh)
COc1ccc(N=Nc2nc3ccc(Br)cc3n2C)cc1	eLon inh active, Keap1-Nrf2 PPI 48, C-LANA FP 70, RTF Ca sens act 132, EBV gp42 inh 51 | Keap1 TSA inactive | eLon confirm 92
CCOC(=O)Cc1cc(=O)[nH]n(-c2ccccc2)c1=O	none (no result: EBV gp42 inh)
c1ccc2[nH]c3cc4ncnc4cc3nc2c1	eLon inh 153, Keap1-Nrf2 PPI 35, C-LANA FP 75, RTF Ca sens act 58, EBV gp42 inh active | Keap1 TSA inactive | eLon confirm active
Cc1ccc(C2C3CN(C(C)C)CC=C3C(C#N)=C(N)C2(C#N)C#N)cc1 (configuration not stated)	eLon inh 35.6, Keap1-Nrf2 PPI 22.8, RTF Ca sens act 136.1, EBV gp42 inh 89.1 | Keap1 TSA inactive | eLon confirm 47.8
CCNc1c2c3c(cccc3n(C)c1=O)C(=O)c1ccccc1-2	none (no result: eLon inh, Keap1-Nrf2 PPI, C-LANA FP, RTF Ca sens act, Cardiac RTF inh)
C=CCN(C(=O)CCC(=O)Nc1cc(C)on1)C(C(=O)NC1CCCC1)c1ccc(CC)cc1 (configuration not stated)	none (no result: EBV gp42 inh)
CCOC(=O)C1CCCN(C(=O)C2c3ccccc3Oc3ccccc32)C1 (configuration not stated)	eLon inh active, Keap1-Nrf2 PPI 47, C-LANA FP 119, RTF Ca sens act 93 | Keap1 TSA inactive | Dye-only ctr inactive | eLon confirm 36
Cc1ccc(-c2cc(C(=O)Nc3c(C)n(C)n(-c4ccccc4)c3=O)[nH]n2)c(O)c1	eLon inh 15.3 | eLon confirm inactive
COc1ccc(NC(=O)c2cccc(-c3ccc(O)cc3)c2)cn1	eLon inh 74, Keap1-Nrf2 PPI 13 (no result: EBV gp42 inh) | Keap1 TSA inactive | eLon confirm 35
CCCN(CCC)S(=O)(=O)c1ccc(C(=O)OCCN2C(=O)c3cccc4c(N5CCOCC5)ccc(c34)C2=O)cc1	Keap1-Nrf2 PPI 39.0, RTF Ca sens act 51.5, EBV gp42 inh 134.7 | Keap1 TSA inactive | Dye-only ctr inactive
COc1cc(/C=C/CN2CCN(CCC(C)C)C(CCO)C2)ccc1O (configuration not stated)	Keap1-Nrf2 PPI 17.7 | Keap1 TSA inactive
Cn1c(=O)c(N)c2c3c(c(Br)ccc31)C(=O)c1ccccc1-2	eLon inh active, Keap1-Nrf2 PPI 31, C-LANA FP 124, RTF Ca sens act active, EBV gp42 inh 171 | Keap1 TSA inactive | eLon confirm active
O=C1c2ccccc2[C@@H]2C[C@H](NC34CC5CC(CC(C5)C3)C4)[C@@H](O)CCN12	none (no result: EBV gp42 inh)
Cn1cnnc1SCC(=O)Nc1ccccc1	none
COc1ccc([C@H]2C[C@H](n3cc(COC(=O)c4ccccc4)nn3)[C@@H](O)CN2Cc2cccs2)cc1	none (no result: Keap1-Nrf2 PPI, C-LANA FP, RTF Ca sens act, Cardiac RTF inh, EBV gp42 inh)
O=S(=O)([O-])CCC[n+]1c(SCCCS(=O)(=O)O)sc2ccc(Cl)cc21	Keap1-Nrf2 PPI 21.0 | Keap1 TSA inactive | Dye-only ctr inactive
Fc1ccc(C2=CC(c3ccco3)n3ncnc3N2)cc1 (configuration not stated)	eLon inh 79, Keap1-Nrf2 PPI 19, RTF Ca sens act 70 | Keap1 TSA inactive | eLon confirm inactive
COc1ccc(C(=O)Nc2nccs2)cc1	none (no result: EBV gp42 inh)
CCC/C=C/c1ccc(CN2C(C)C(=O)N(Cc3cn(CCC4OCCO4)nn3)CCS2(=O)=O)cc1 (configuration not stated)	none (no result: Keap1-Nrf2 PPI, C-LANA FP, RTF Ca sens act, Cardiac RTF inh, EBV gp42 inh)
O=C1c2ccccc2-c2onc3ccc(N4CCCC4)c1c23	eLon inh 160, Keap1-Nrf2 PPI 16, RTF Ca sens act 396 | Keap1 TSA inactive | eLon confirm inactive
O=C(N1CCOCC1)N1[C@H](COCc2ccccc2)C=CS1(=O)=O	none (no result: Keap1-Nrf2 PPI, C-LANA FP, RTF Ca sens act, Cardiac RTF inh, EBV gp42 inh)
